# Results reported in the supplement of paper PMC6555819.
# Tests used:
# Test in all cases: PBM binding z-score (relative to random genomic background probes); higher = stronger binding; sequences stand for … in GC…GCGATTGACAGCGTAGAATGAAGG
# [1] = system: FXR:RXRa (NR concentration 270 nM, RXRa partner concentration 90 nM)
# How it was run: (§1)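 Probes were double-stranded and carried 34-nt variable regions with direct-repeat seeds, single-nucleotide variants, half-site ablations and random human genomic background sequences, printed on custom Agilent 4×180K protein-binding microarrays. Arrays were incubated 1 h with ligand-free nuclear receptor dimers in PBS pH 7.4, 2% milk, 0.02% Triton X-100, 1 mM DTT, 0.2 mg/mL BSA and 0.4 mg/ml salmon testes DNA. Antibodies against each partner (one per run) detected binding, and scanned fluorescence was regression-normalized. Binding z-scores use the random background probes as reference.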
# [2] = system: LXRa:RXRa (NR concentration 270 nM, RXRa partner concentration 90 nM)
# How it was run: as §1
# [3] = system: LXRa homodimer (NR concentration 270 nM)
# How it was run: as §1
# [4] = system: LXRb:RXRa (NR concentration 270 nM, RXRa partner concentration 90 nM)
# How it was run: as §1
# [5] = system: LXRb homodimer (NR concentration 270 nM)
# How it was run: as §1
# [6] = system: PPARa:RXRa (NR concentration 270 nM, RXRa partner concentration 90 nM)
# How it was run: as §1
# [7] = system: PPARg:RXRa (NR concentration 180 nM, RXRa partner concentration 90 nM)
# How it was run: as §1
# [8] = system: PPARg:RXRa 270nM:90nM, anti-RXR (NR concentration 270 nM, RXRa partner concentration 90 nM)
# How it was run: as §1
# [9] = system: PPARg:RXRa 30nM:10nM, anti-RXR (NR concentration 30 nM, RXRa partner concentration 10 nM)
# How it was run: as §1
# [10] = system: PPARg:RXRa 90nM:30nM, anti-RXR (NR concentration 90 nM, RXRa partner concentration 30 nM)
# How it was run: as §1
# [11] = system: PPARg:RXRa DBDmut IVT, anti-RXR (DBD mutation: RXRa K156A/R161A, NR concentration 270 nM, RXRa partner concentration 90 nM)
# How it was run: as §1
# [12] = system: PPARg:RXRa IVT, anti-PPARg (NR concentration 270 nM, RXRa partner concentration 90 nM)
# How it was run: as §1
# [13] = system: PPARg DBDmut:RXRa IVT, anti-PPARg (DBD mutation: PPARg1 K132A/R137A, NR concentration 270 nM, RXRa partner concentration 90 nM)
# How it was run: as §1
# [14] = system: PPARg DBDmut IVT, anti-PPARg (DBD mutation: PPARg1 K132A/R137A, NR concentration 270 nM)
# How it was run: as §1
# [15] = system: PPARg homodimer (NR concentration 180 nM)
# How it was run: as §1
# [16] = system: PXR:RXRa (NR concentration 270 nM, RXRa partner concentration 90 nM)
# How it was run: as §1
# [17] = system: PXR homodimer (NR concentration 270 nM)
# How it was run: as §1
# [18] = system: RARa:RXR (NR concentration 270 nM, RXRa partner concentration 90 nM)
# How it was run: as §1
# [19] = system: RARa homodimer (NR concentration 270 nM)
# How it was run: as §1
# [20] = system: RARb:RXRa (NR concentration 270 nM, RXRa partner concentration 90 nM)
# How it was run: as §1
Sequence,PBM binding z-score [1],PBM binding z-score [2],PBM binding z-score [3],PBM binding z-score [4],PBM binding z-score [5],PBM binding z-score [6],PBM binding z-score [7],PBM binding z-score [8],PBM binding z-score [9],PBM binding z-score [10],PBM binding z-score [11],PBM binding z-score [12],PBM binding z-score [13],PBM binding z-score [14],PBM binding z-score [15],PBM binding z-score [16],PBM binding z-score [17],PBM binding z-score [18],PBM binding z-score [19],PBM binding z-score [20]
TAGCCTAGGTCATACGGGCCAGTATAGTGTCGGC,4.14,3.21,0.859,1.8,-0.00996,3.5,2.18,2.57,0.318,1.54,1.67,2.89,-0.195,-0.639,0.811,1.66,-0.13,2.4,0.0154,3.56
GCATATAGGTAATACAAGGTGATAGTCCGATTGT,1.42,0.97,0.0526,-0.116,-0.184,0.93,1.32,0.737,0.438,0.536,4.05,2.84,1.05,1.46,0.142,0.0575,-0.157,0.688,0.359,-0.103
ATCTCTAGGTAAGACTCAGGTCAGTGAAGAACGC,0.852,0.72,0.909,0.721,0.721,1.03,0.296,0.86,0.135,0.413,1.9,1.67,0.483,1.13,1.65,0.724,0.764,0.911,0.98,1.62
CGAACTAGGTCATTGACAGGACAGTTAATAGTAA,4.35,3.12,0.774,2.36,0.0885,4.66,7.39,6.51,3.39,5.59,8.43,8.43,3.82,2.93,2,1.68,0.386,2.32,0.822,3.6
CATACAGGGTCAGCTAGCCCAGAGTAGGGACGGC,4.68,3.03,-0.244,2.21,0.0889,4.36,3.35,2.84,0.528,1.8,0.792,2.19,0.206,-0.0933,1.48,2.1,-0.17,3.11,0.642,4.01
CCTAGCAAGCCAATCTGGGTCACTCAAGGCTTGA,0.309,0.44,-0.472,0.641,-0.582,3.06,1.85,1.79,-0.259,0.994,3.85,4.86,-0.252,-0.0798,0.973,0.841,-0.371,1.69,-0.371,0.92
CCTACTGGGCCATCAGGTCATTGAAATCAACGTT,1.33,1.07,1.03,1.45,-0.244,2.74,2.67,3.66,1.23,2.99,4.17,4.91,-0.467,-0.409,0.78,1.25,0.298,1.68,0.289,2.04
TGAATGAGGTTATAAGATCACGGAACGTTGCAAA,1.72,1.49,-0.0904,1.48,-0.205,3.21,2.15,2.44,1.12,2.05,0.939,2.19,1.02,1.32,0.335,1.43,0.182,2.09,0.409,1.5
TCTCGGAGGACACGAAGGTAAGAGCTTTCCAGAG,0.0947,-0.361,-0.534,-0.695,-1.37,-0.0207,-0.0725,0.91,2.21,1.39,1.18,-0.283,-1.16,-1.1,-1.58,-0.316,-1.01,-0.153,-0.725,1.25
